Assay outcomes: PubChem BioAssay, National Center for Advancing Translational Sciences (NCATS)
LASV entry inh: qHTS for Inhibitors of binding or entry into cells for Lassa Virus; Lassa virus pseudotype entry inhibition, cell reporter; Potency, µM (top dose mostly 37.9 µM), actives largely listed as inhibitors; 300,000 tested, 1.2% active; AID 540256, 2011; calls by dose curve; tested in HEK293 cells; further: nearly all actives have a fitted effect of over 50% in size
HCMV antiviral: qHTS Assay for inhibitors of the human cytomegalovirus (HCMV); HFF cells, HCMV-luciferase reporter, 72 h; active compounds read low; activity change, negative = inhibition, % at 57.5 µM; 410,000 tested, 4.5% active; AID 1259415, 2018; in the data active means activity change below about -60%; inconclusive means no clear call, values can overlap the other calls; inactive means above about -39%
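Compounds were evaluated in HFFs infected with an HCMV luciferase reporter virus (MOI 1 PFU/cell). Luciferase in lysates collected 72 h post infection served as the replication measure.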
MARV entry inh: qHTS for inhibitors of binding or entry into cells for Marburg Virus; 300,000 tested, 1.8% active; Marburg virus pseudotyped entry inhibition, cell reporter; Potency, µM (doses to about 37.8 µM), usual class: inhibitors; calls by dose curve; tested in HEK293 cells
FMDV antiviral: High Throughput Screening for Foot and Mouth Disease Virus Antivirals. AID 1159524, 2015. Potency, µM (series often up to 57.9 µM), usual class: inhibitors. FMDV antiviral cell-based qHTS. 410,000 tested, 1.2% active; calls by dose curve; tested in HEK293T cells; further: read-out not given here; nearly all actives have a fitted effect of over 45% in size
Numbers stand for hits; . = inactive; ? = inconclusive; / = no result given; + = active, no number; ! = a repeat was not active. A selection: hits, their analogues and other compounds. The true share with any hit is near 6.2%.

SMILES	LASV entry inh	HCMV antiviral	MARV entry inh	FMDV antiviral
CN(C)/C=N/c1c(C#N)cnn1-c1ccccc1	.	.	.	/
Cc1ccc(CN2CCN(CC(=O)Nc3ccc(C)c(C)c3)S2(=O)=O)cc1	.	+	/	.
Cn1c(=O)c2cc(NC(=O)OCCF)ccc2n1Cc1cccc(C(F)(F)F)c1	/	.	/	.
CCN(CC(=O)Nc1ccc(NC(C)=O)cc1)C(=O)Cc1ccc(Cl)c(Cl)c1	/	-64	.	?
CCCc1nc(SCC(=O)N2CCN(c3ccccc3)CC2)c2c(=O)n(C)c(=O)n(C)c2n1	/	.	/	?
COc1ccc(C(=O)O/N=C(\N)Cc2ccc(Cl)cc2)cc1OC	11µM	?	?	?
COC(=O)C1=C(C)N(Cc2ccccc2)C(=NCC(C)C)NC1c1cccc(C(F)(F)F)c1 (stereo unspecified)	?	/	.	/
COc1ccc(NC(=O)Nc2cn(CC(C)C)c(=O)c3ccccc23)c(OC)c1	.	-104	/	.
COC(=O)c1sccc1NC(=O)c1cc(-c2cc(C)ccc2C)nc2ccccc12	.	.	.	.
O=C(Nc1ccc(F)cc1)Nc1ccccc1N1CCCCC1	/	-71	/	?
NC(=O)c1ccccc1N/C=C/C(=O)c1ccc(Cl)cc1Cl	?	.	5.62µM	.
COc1cc2c(c(OC)c1OC)-c1ccc(O)cc1[C@@H](NC(C)=O)CC2	/	-78	/	.
CC1CCCCN1c1ncnc2ccccc12 (stereo unspecified)	?	-88.4	?	/
NC[C@@H](O)c1ccc(O)c(O)c1	/	/	14µM	.
O=C1N/C(=N/N=C/c2ccccc2O)SC1Cc1ccc(F)cc1 (stereo unspecified)	?	-66	?	.
ClCCn1cnc2c(SCc3ccccc3Cl)ncnc21	?	-76.3	?	.
CC(=O)N1CCc2cc(S(=O)(=O)NC(Cc3ccccc3)C(=O)Nc3cc(C)ccc3C)ccc21 (stereo unspecified)	.	.	.	.
COCCCn1c(=O)c2sccc2n2c(CCCC(=O)Nc3cccc(OC)c3)nnc12	.	.	/	.
CCn1c(CN2CCC(C)CC2)nc2cc(NC(=O)COc3ccc(Cl)c(C)c3)ccc21	?	?	?	18µM
N#Cc1ccc(/C=C\c2nccc3c2[nH]c2ccccc23)cc1	.	-77	?	.
CCc1ccc(/C=C2\SC(=S)N(CCCC(=O)Nc3ccccn3)C2=O)cc1	11.2µM	-103.0	?	20µM
CCN(CC)CC(O)CN1CCCCc2nc(C)c(C)cc21 (stereo unspecified)	/	/	.	/
O=C1c2ccc3c4c(ccc(c24)C(=O)N1CCCCO)C(=O)N(CCCCO)C3=O	/	-99.7	/	?
COC(=O)C(c1ccccc1)(c1cn(C)c2ccccc12)C(Nc1ccccc1)c1cccc(Br)c1 (stereo unspecified)	/	.	/	/
CC(C)Cc1ccc(C(C)C(=O)Nc2ccccc2O)cc1 (stereo unspecified)	?	-82	?	?
SMILES	LASV entry inh	HCMV antiviral	MARV entry inh	FMDV antiviral
CCOc1ccc(N(CC)C(=O)COc2cc(=O)n(CC)c3ccccc23)cc1	.	-95	.	.
Cc1ccc(-n2ncc(C(=O)NCCN3CCc4ccccc4C3)c2C2CCN(C(=O)OC(C)(C)C)CC2)cc1C	.	.	/	.
O=C(/C=C/c1ccccc1)c1ccccn1	.	.	.	.
CC1CCCN(CCOc2ccc3ccccc3c2Br)C1 (stereo unspecified)	?	-82.9	?	.
C#CCCC[C@@H](/C=C/C(=O)OCC)NC(=O)C(F)(F)F	/	.	/	/
COc1ccc(CCNC(=O)CCS(=O)(=O)c2cc3c(cc2Cl)NC(=O)CO3)cc1OC	.	.	/	.
Cc1ccc(NC(=O)CNC(=O)c2ccc3c(c2)OCO3)nc1	.	.	.	.
COc1ccc(C(c2nnnn2Cc2cccs2)N2CCN(c3ccc(F)cc3)CC2)cc1OC (stereo unspecified)	8.2µM	.	?	.
CCOC(=O)c1oc2ccc(S(=O)(=O)n3nc(-c4ccc(Br)cc4)cc3N)cc2c1C	?	.	.	.
COc1cccc(C2C3=C(N=c4s/c(=C\c5cccc(O)c5)c(=O)n42)c2ccccc2CC3)c1OC (stereo unspecified)	?	-95.5	.	.
CC(C)c1nc(SCC(=O)N2CCN(c3ccccc3)CC2)c2c(=O)n(C)c(=O)n(C)c2n1	/	.	/	20µM
